BAZ2B block – qHTS Assay for Inhibitors of BAZ2B. AlphaScreen BAZ2B-H3K14Ac peptide displacement. Potency, µM (titrated, usually from 114 µM), for the others: at the highest dose activity change, negative = inhibition, actives largely listed as inhibitors. 360,000 compounds, 4.4% hits; also: % is scaled to controls: 0 for no effect and ±100 for the full control effect; nearly all actives have a fitted effect of over 60% in size
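AlphaScreen luminescence quantifies BAZ2B engagement of H3K14Ac peptide; the protein and biotinylated peptide are both at 50 nM final, buffer PBS pH 7.4 with 0.01% Tween-20, all steps at room temperature.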
VDR inhibitor – Inhibitors of the vitamin D receptor (VDR): qHTS. Vitamin D3 receptor (Homo sapiens), P11473. VDR-SRC2-3 peptide fluorescence polarization, 2 h. Potency, µM, without a hit: max response, negative = inhibition, hits mostly inhibitors. 400,000 compounds, 0.93% hits. AID 504847, 2011; also: % is scaled to controls: 0 for no effect and ±100 for the full control effect
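After 23 nl compound addition and a short centrifugation, plates sat for 2 hours at ambient temperature; polarization of fluorescence then indicated loss of VDR binding to peptide SRC2-3.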
HP1b binding inh – HTS for Inhibitors of HP1-beta Chromodomain Interactions with Methylated Histone Tails; Chromobox protein homolog 1 (Homo sapiens), P83916; 390,000 compounds, 0.56% hits; Potency, µM (titrated, usually from 114 µM), for inactives: at the top dose activity change, negative = inhibition, most hits filed as inhibitors; AlphaScreen HP1-beta / biotin-H3K9me3 peptide binding; AID 540317, 2011; also: nearly all actives have a fitted effect of over 70% in size
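Compound inhibition of the preformed complex between 50 nM HP1-beta and 50 nM biotinylated H3K9me3 peptide was read by AlphaScreen. Buffer was PBS pH 7.4 with 0.01% Tween-20. Incubations ran 30 min at room temperature, with 10 ug/mL donor/acceptor beads.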
PLK1 PBD block – qHTS for Inhibitors of PLK1-PDB (polo-like kinase 1 - polo-box domain): Primary Screen. Serine/threonine-protein kinase PLK1 (Homo sapiens), P53350. Plk1 PBD binding of FITC phosphopeptide, fluorescence polarization. Potency, µM, for inactives: max response, negative = inhibition, actives largely listed as inhibitors. 360,000 compounds, 2.8% hits; also: series mostly up to about 57 µM; % is scaled to controls: 0 for no effect and ±100 for the full control effect; nearly all actives have a fitted effect of over 65% in size
JMJD2A Tudor – qHTS Assay for Inhibitors of JMJD2A-Tudor Domain; 390,000 compounds, 4.4% hits; AlphaScreen JMJD2A-Tudor / H3K4me3 peptide binding; Lysine-specific demethylase 4A (Homo sapiens), O75164; Potency, µM (titrated, usually from 114 µM), inactives show at the highest dose activity change, negative = inhibition, hits mostly inhibitors; also: % is scaled to controls: 0 for no effect and ±100 for the full control effect; nearly all actives have a fitted effect of over 50% in size
L3MBTL1 inh – qHTS Assay for the Inhibitors of L3MBTL1. 230,000 compounds, 0.66% hits. Potency, µM (top dose mostly 57.1 µM), for the others: top-dose activity, negative = inhibition, most hits filed as inhibitors. Lethal(3)malignant brain tumor-like protein 1 (Homo sapiens), Q9Y468. AlphaScreen L3MBTL1–H3K9me1 peptide binding. AID 485360, 2010; also: % is scaled to controls: 0 for no effect and ±100 for the full control effect; nearly all actives have a fitted effect of over 60% in size
Target sequence (Q9Y468 whole entry, looked up): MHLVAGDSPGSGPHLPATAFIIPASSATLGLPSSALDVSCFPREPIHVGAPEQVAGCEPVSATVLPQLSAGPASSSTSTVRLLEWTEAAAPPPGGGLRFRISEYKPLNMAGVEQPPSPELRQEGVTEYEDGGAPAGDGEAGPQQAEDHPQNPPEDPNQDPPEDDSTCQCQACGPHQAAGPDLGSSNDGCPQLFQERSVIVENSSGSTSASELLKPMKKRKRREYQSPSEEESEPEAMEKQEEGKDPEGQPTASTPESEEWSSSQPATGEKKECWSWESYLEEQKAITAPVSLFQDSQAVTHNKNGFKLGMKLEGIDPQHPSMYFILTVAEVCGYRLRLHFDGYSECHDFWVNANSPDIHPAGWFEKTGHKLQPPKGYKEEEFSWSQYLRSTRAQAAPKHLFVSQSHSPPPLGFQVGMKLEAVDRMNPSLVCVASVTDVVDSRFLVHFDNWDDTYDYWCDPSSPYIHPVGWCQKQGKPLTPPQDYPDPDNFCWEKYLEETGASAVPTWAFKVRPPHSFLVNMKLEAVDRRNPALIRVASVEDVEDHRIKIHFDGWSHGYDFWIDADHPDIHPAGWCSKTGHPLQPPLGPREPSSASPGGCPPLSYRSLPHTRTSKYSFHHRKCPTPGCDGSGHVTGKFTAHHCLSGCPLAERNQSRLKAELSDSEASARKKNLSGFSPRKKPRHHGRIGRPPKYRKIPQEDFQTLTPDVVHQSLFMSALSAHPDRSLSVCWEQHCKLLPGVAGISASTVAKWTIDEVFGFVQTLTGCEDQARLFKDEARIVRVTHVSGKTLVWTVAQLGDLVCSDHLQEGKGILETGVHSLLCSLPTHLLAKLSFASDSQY
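AlphaScreen assay: L3MBTL1 (50 nM final) was preincubated 30 min at room temperature with biotinylated H3(1-15)K9me1 peptide (75 nM final), then 30 min with library compounds; streptavidin donor and nickel chelate acceptor beads (10 ug/mL final) added, 30 min dark.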
Active calls of the source: *; ? = inconclusive; . = not tested or not shown; ! = not active in a repeat; [ ] = dose if it differs, or a comment. Only some compounds are listed: those with a hit (about 6.9% of all), similar ones and a draw of the others. Calls follow the shape of the dose curve; as a rule, active = well fitted curve in the direction sought with a large enough effect; inconclusive = small, poorly fitted or top-dose-only effect, or another doubt; inactive = no such curve, though single readings can be large; an effect the other way counts as inactive or inconclusive. Potency is read from the fitted curve at half-maximal effect.

SMILES	BAZ2B block	VDR inhibitor	HP1b binding inh	PLK1 PBD block	JMJD2A Tudor	L3MBTL1 inh
Cc1ccc(S(=O)(=O)N2CCCOC2CNC(=O)C(=O)NCc2cccnc2)cc1 (stereo not drawn)	4%	11%	26%	0%	-7%	1%
CCOc1ccc(NCC(=O)Nc2ccc(Cl)cc2C)cc1	?	-17%	-2%	-18%	?	-3%
Cc1cc(C(=O)N/N=C/c2cc(Br)cc([N+](=O)[O-])c2O)c2ccccc2n1	50µM*	-27%	?	-1%	?	?
CCOc1ccc(OCCC(=O)N(CC(=O)Nc2ccccc2C(F)(F)F)Cc2ccco2)cc1	50µM*	-27%	6%	-2%	-18%	-28%
CN(C)c1ccc(NC(=O)c2ccc(COc3cccc(Cl)c3)o2)cc1	10µM*	2%	?	2%	13µM*	.
Cc1oc2c(c(=O)c1C)C(=O)CC(c1ccccc1)C2 (stereo not drawn)	3%	-11%	24%	-2%	-9%	10%
Fc1ccc(Nc2ncnc3sc4c(c23)CCC4)cc1	1%	8%	72%	3%	4%	10%
CCOc1ccc2nc(NC(=O)C34CC5CC(CC(NC(C)=O)(C5)C3)C4)sc2c1	-14%	-1%	-4%	-4%	-31%	.
Nc1sc(-c2ccccc2)cc1C(=O)NCCN1CCOCC1	.	.	.	-22%	.	.
Cc1ccc(NC(=O)CCc2ccccc2)cc1C	.	.	.	-13%	.	.
CCC(C)NC(=O)c1cc2cc(S(=O)(=O)N3CCCCC3)ccc2n1C (stereo not drawn)	4%	14%	19%[57 µM]	.	-12%	.
O=C(O)Cn1c2ccccc2c2n[nH]c(=S)nc21	50µM*	-15%	-20%	27µM*	20µM*	-13%
CN(C)CC(O)COC(c1ccccc1)c1ccccc1 (stereo not drawn)	-14%	5%	-9%	-15%	1%	2%
Cc1nnc(SCc2ccc([N+](=O)[O-])cc2)o1	?	?	-24%	3.8µM*	13µM*	3%
Cc1nnc2n(Cc3ccccc3)c(=O)c3c4c(sc3n12)CCCC4	2%	.	.	.	.	.
CCOc1cccc2c1OC1(C)CC2NC(=O)N1c1ccc(OC)cc1 (stereo not drawn)	3%	-11%	-6%	13µM*	-18%[11.4 µM]	5%
COc1cc(/C=C/C=C2/CC/C(=C/C=C/c3ccc(O)c(OC)c3)C2=O)ccc1O	.	?	?	7%	56µM*	.
CCOc1ccc2oc(=O)cc(CN3CCN(c4ccccc4OC)CC3)c2c1	-14%	-3%	-2%	.	-31%	.
CCOc1ccccc1NC(=O)Cn1c(=O)n(CCCCC(=O)NCCCOC)c(=O)c2ccccc21	79µM*	0%	80%	.	9%	.
Cc1ccc(C)n1-c1ccc(N(C)C)cc1	25µM*	?	?	-22%	50µM*	.
C=CC1=C(C(=O)O)N2C(=O)[C@@H](NC(=O)C(N=O)c3csc(N)n3)[C@H]2SC1 (stereo partly drawn)	.	45µM*	.	.	.	.
O=C(/C=C/c1ccco1)N1CCC(Cc2ccccc2)CC1	50µM*	?	-39%	?	50µM*	-27%
COc1ccc(C(OCCN2CCC[C@H](C(=O)O)C2)(c2ccc(OC)cc2)c2ccc(OC)cc2)cc1	.	-13%	.	.	.	.
NS(=O)(=O)c1ccc(CCNC(=O)CNCCc2ccccc2)cc1	50µM*	-8%	?	-11%	25µM*	.
Cc1sc(NC(=O)C2CCCC2)c(C#N)c1C	-1%	?	?	27µM*	-19%	-7%
SMILES	BAZ2B block	VDR inhibitor	HP1b binding inh	PLK1 PBD block	JMJD2A Tudor	L3MBTL1 inh
C=CCNc1nc(Cl)nc(Nc2cc(Cl)ccc2OC)n1	7%	?	-1%	21µM*	?	-1%
Cc1oc(-c2cccs2)nc1CS(=O)CC(=O)NC1CCCCCC1 (stereo not drawn)	-2%	?	7%	21µM*	-22%	6%
NC(=S)NNc1ccc(Cl)c(Cl)c1	?	?	-13%	?	?	.
COC(=O)COc1ccc(C(C2C(=O)CC(C)(C)CC2=O)C2C(=O)CC(C)(C)CC2=O)cc1	12%	50µM*	52%	?	13%	.
Nc1ccccc1SCC(=O)Nc1ccc(N2CCOCC2)cc1	-32%	?	27%	0%	-14%	-1%
COc1ccc(S(=O)(=O)NC(C)c2ccc3c(c2)OCCO3)cc1 (stereo not drawn)	.	.	.	1%	.	.
COCc1cc(Sc2ccc(Cl)cc2)nc(C)n1	3%	-2%	53%	0%	12%	12%
Cc1cc(C)cc(NC(=O)CN(C)S(=O)(=O)c2ccc3[nH]c4c(c3c2)CCCC4)c1	-35%	18%	8%	.	?	.
COc1ccc(N2CC(NC(=O)/C=C\c3ccc4c(c3)OCO4)CC2=O)cc1 (stereo not drawn)	0%	17%	-9%	.	-19%	.
Cc1ccc(NC(=S)NCc2ccc3c(c2)cc(C)n3C)c(C)c1	?	?	?	19µM*	22µM*	-3%
Cc1cc2c(ncn2Cc2ccccc2)c(N)c1C	71µM*	-10%	-26%	-11%	?	-13%
Cc1cc(Cl)c(OCCCCN2CCOCC2)c(Br)c1	50µM*	-17%	?	-16%	3.5µM*	-7%
CCC1Oc2ccc(C)cc2N(CC(=O)NCc2ccc(F)cc2)C1=O (stereo not drawn)	0%	-2%	24%	.	-8%	.
O=S(=O)(NCC(c1ccco1)N1CCc2ccccc21)c1ccccc1 (stereo not drawn)	40µM*	15%	?	-7%	?	?
COc1ccc(C(=O)N/N=C/c2ccc(N3CCOCC3)s2)cc1OC	-2%	-6%	26%	-12%	-20%	-1%
CCCCOc1ccc(N(CC(=O)NC2CCCCC2)C(=O)c2snc(C(N)=O)c2N)cc1	4%	?	4%	34µM*	-17%[57.1 µM]	.
C=CCn1c(COc2ccc(Cl)cc2)nnc1SCC(=O)N/N=C/c1cccc(O)c1	4%	-1%	50%	-1%	-7%	5%
CC(=O)Nc1cc2c(cc1C(=O)c1ccccc1)OCCO2	-26%	10%	21%	-4%	-3%	5%
Nc1[nH]c(=O)nc2c1ncn2C1OC(CO)C(O)C1O (stereo not drawn)	.	-4%	13%[57 µM]	.	3%[57.1 µM]	.
O=C(O)CC(CC(=O)Nc1nncs1)c1ccccc1 (stereo not drawn)	-7%	5%	13%	-8%	-8%	.
